Test results as given in paper PMC7862700, “An all-to-all approach to the identification of sequence-specific readers for epigenetic DNA modifications on cytosine”.

Molecular target: T1, SPDEF (Homo sapiens, UniProt O95238 1-335)
T1 sequence: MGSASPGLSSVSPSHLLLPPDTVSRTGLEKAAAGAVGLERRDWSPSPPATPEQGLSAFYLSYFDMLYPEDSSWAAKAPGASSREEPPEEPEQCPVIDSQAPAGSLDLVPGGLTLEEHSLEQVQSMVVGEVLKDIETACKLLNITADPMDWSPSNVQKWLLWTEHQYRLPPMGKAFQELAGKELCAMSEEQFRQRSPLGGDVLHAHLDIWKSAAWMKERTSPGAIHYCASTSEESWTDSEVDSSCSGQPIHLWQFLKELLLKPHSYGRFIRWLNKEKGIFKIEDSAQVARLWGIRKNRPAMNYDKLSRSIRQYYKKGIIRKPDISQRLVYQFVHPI
Assay: DAPPL (digital affinity profiling via proximity ligation, sequencing); 10 mM Tris-HCl pH 7.5, 50 mM NaCl, 1 mM DTT, 4% glycerol, room temperature, 30 min; GST-TFs on glutathione beads, 16-mer random dsDNA library, 0.1% formaldehyde crosslink after washing; high values mean tight binding
Conditions: protein: recombinant; tags: N-terminal GST; dsDNA, one strand shown
How it was run: (§1)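 Binding signal is each hexamer's read frequency for a factor divided by its frequency in the tag-only sample. The factors were GST-fused human transcription factors from yeast, captured on glutathione beads, DNA-barcoded and pooled with that sample. Pools were incubated with 200 nmole of a random double-stranded 16-mer DNA library in Tris/NaCl/DTT/glycerol buffer at room temperature for 30 min, then washed, crosslinked with 0.1% formaldehyde, proximity-ligated with BsaI/T4 ligase (1 h, 37 °C), PCR-amplified and sequenced on an Illumina NextSeq500.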

Sequence	binding signal
ATTGAT	1.32 fold enrichment (6-mer frequency, TF over GST control)
CATCTA	1.07 fold enrichment (6-mer frequency, TF over GST control)
CTGATT	1.21 fold enrichment (6-mer frequency, TF over GST control)
CGAATA	1.1 fold enrichment (6-mer frequency, TF over GST control)
AAGAAA	1.09 fold enrichment (6-mer frequency, TF over GST control)
AGTATT	1.05 fold enrichment (6-mer frequency, TF over GST control)
TAAATG	1.35 fold enrichment (6-mer frequency, TF over GST control)
TTTTGT	1.35 fold enrichment (6-mer frequency, TF over GST control)
TCTGCT	1.21 fold enrichment (6-mer frequency, TF over GST control)
TTGAAA	1.07 fold enrichment (6-mer frequency, TF over GST control)
ACAATA	1.15 fold enrichment (6-mer frequency, TF over GST control)
CCTAAG	1.08 fold enrichment (6-mer frequency, TF over GST control)
CTCAAT	1.21 fold enrichment (6-mer frequency, TF over GST control)
TACATA	1.2 fold enrichment (6-mer frequency, TF over GST control)
TATTTT	1.24 fold enrichment (6-mer frequency, TF over GST control)
TTAATG	1.19 fold enrichment (6-mer frequency, TF over GST control)
ATCGAT	1.09 fold enrichment (6-mer frequency, TF over GST control)
TCCATT	1.2 fold enrichment (6-mer frequency, TF over GST control)
CGTTAA	1.1 fold enrichment (6-mer frequency, TF over GST control)
TCTAGC	1.22 fold enrichment (6-mer frequency, TF over GST control)

Sequence	binding signal
ATGCTA	1.23 fold enrichment (6-mer frequency, TF over GST control)
TTATGT	1.36 fold enrichment (6-mer frequency, TF over GST control)
TCTTGA	1.25 fold enrichment (6-mer frequency, TF over GST control)
ATGCTT	1.32 fold enrichment (6-mer frequency, TF over GST control)
CATCCT	2.33 fold enrichment (6-mer frequency, TF over GST control)
ACTGAT	1.1 fold enrichment (6-mer frequency, TF over GST control)
TTACTC	1.28 fold enrichment (6-mer frequency, TF over GST control)
TTGCCC	1.38 fold enrichment (6-mer frequency, TF over GST control)
ACGTCC	2.11 fold enrichment (6-mer frequency, TF over GST control)
AATGTT	1.44 fold enrichment (6-mer frequency, TF over GST control)
AATAGT	1.06 fold enrichment (6-mer frequency, TF over GST control)
CCAATC	1.16 fold enrichment (6-mer frequency, TF over GST control)
GTATCC	3.14 fold enrichment (6-mer frequency, TF over GST control)
ACAATT	1.13 fold enrichment (6-mer frequency, TF over GST control)
TTCTTT	1.08 fold enrichment (6-mer frequency, TF over GST control)
TAAAAC	1.18 fold enrichment (6-mer frequency, TF over GST control)
TCCTTC	2.21 fold enrichment (6-mer frequency, TF over GST control)
TTCGTA	1.21 fold enrichment (6-mer frequency, TF over GST control)
TAGCTA	1.08 fold enrichment (6-mer frequency, TF over GST control)
TATTTG	1.32 fold enrichment (6-mer frequency, TF over GST control)

Molecular target: T2, ETV7 (Homo sapiens, UniProt Q9Y603 1-341)
T2 sequence: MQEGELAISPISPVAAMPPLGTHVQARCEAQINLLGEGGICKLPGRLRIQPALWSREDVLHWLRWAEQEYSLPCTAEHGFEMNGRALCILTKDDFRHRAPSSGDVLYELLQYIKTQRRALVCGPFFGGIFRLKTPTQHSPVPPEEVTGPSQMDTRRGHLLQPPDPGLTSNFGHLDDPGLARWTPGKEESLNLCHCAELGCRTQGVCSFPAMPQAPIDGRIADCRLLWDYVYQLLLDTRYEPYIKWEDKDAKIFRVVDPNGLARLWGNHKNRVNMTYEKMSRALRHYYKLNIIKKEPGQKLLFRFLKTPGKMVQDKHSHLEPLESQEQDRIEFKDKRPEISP
Assay: as above
Conditions: protein: recombinant; tags: N-terminal GST; dsDNA, one strand shown
How it was run: as §1

Sequence	binding signal
ATTGAT	1.23 fold enrichment (6-mer frequency, TF over GST control)
CATCTA	1.21 fold enrichment (6-mer frequency, TF over GST control)
CTGATT	1.24 fold enrichment (6-mer frequency, TF over GST control)
CGAATA	1.18 fold enrichment (6-mer frequency, TF over GST control)
AAGAAA	1.26 fold enrichment (6-mer frequency, TF over GST control)
AGTATT	1.3 fold enrichment (6-mer frequency, TF over GST control)
TAAATG	1.31 fold enrichment (6-mer frequency, TF over GST control)
TTTTGT	1.22 fold enrichment (6-mer frequency, TF over GST control)
TCTGCT	1.14 fold enrichment (6-mer frequency, TF over GST control)
TTGAAA	1.19 fold enrichment (6-mer frequency, TF over GST control)
ACAATA	1.07 fold enrichment (6-mer frequency, TF over GST control)
CCTAAG	1.09 fold enrichment (6-mer frequency, TF over GST control)
CTCAAT	1.16 fold enrichment (6-mer frequency, TF over GST control)
TACATA	1.31 fold enrichment (6-mer frequency, TF over GST control)
TATTTT	1.49 fold enrichment (6-mer frequency, TF over GST control)
TTAATG	1.26 fold enrichment (6-mer frequency, TF over GST control)
ATCGAT	1.11 fold enrichment (6-mer frequency, TF over GST control)
TCCATT	1.26 fold enrichment (6-mer frequency, TF over GST control)
CGTTAA	1.12 fold enrichment (6-mer frequency, TF over GST control)
TCTAGC	1.36 fold enrichment (6-mer frequency, TF over GST control)

Sequence	binding signal
ATGCTA	1.3 fold enrichment (6-mer frequency, TF over GST control)
TTATGT	1.3 fold enrichment (6-mer frequency, TF over GST control)
TCTTGA	1.22 fold enrichment (6-mer frequency, TF over GST control)
ATGCTT	1.33 fold enrichment (6-mer frequency, TF over GST control)
CATCCT	1.5 fold enrichment (6-mer frequency, TF over GST control)
ACTGAT	1.13 fold enrichment (6-mer frequency, TF over GST control)
TTACTC	1.29 fold enrichment (6-mer frequency, TF over GST control)
TTGCCC	1.38 fold enrichment (6-mer frequency, TF over GST control)
ACGTCC	1.61 fold enrichment (6-mer frequency, TF over GST control)
AATGTT	1.68 fold enrichment (6-mer frequency, TF over GST control)
AATAGT	1.18 fold enrichment (6-mer frequency, TF over GST control)
CCAATC	1.23 fold enrichment (6-mer frequency, TF over GST control)
GTATCC	1.69 fold enrichment (6-mer frequency, TF over GST control)
ACAATT	1.21 fold enrichment (6-mer frequency, TF over GST control)
TTCTTT	1.24 fold enrichment (6-mer frequency, TF over GST control)
TAAAAC	1.27 fold enrichment (6-mer frequency, TF over GST control)
TCCTTC	1.92 fold enrichment (6-mer frequency, TF over GST control)
TTCGTA	1.4 fold enrichment (6-mer frequency, TF over GST control)
TAGCTA	1.31 fold enrichment (6-mer frequency, TF over GST control)
TATTTG	1.52 fold enrichment (6-mer frequency, TF over GST control)

Molecular target: T3, ELF5 (Homo sapiens, UniProt Q9UKW6-2 1-255)
T3 sequence: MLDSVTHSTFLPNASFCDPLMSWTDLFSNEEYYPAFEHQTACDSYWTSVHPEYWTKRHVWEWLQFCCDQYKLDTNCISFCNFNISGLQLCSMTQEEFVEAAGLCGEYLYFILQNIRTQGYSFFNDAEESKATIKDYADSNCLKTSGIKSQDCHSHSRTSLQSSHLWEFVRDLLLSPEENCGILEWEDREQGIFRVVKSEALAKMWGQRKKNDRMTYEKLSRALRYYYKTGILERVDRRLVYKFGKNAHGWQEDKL
Assay: as above
Conditions: protein: recombinant; tags: N-terminal GST; dsDNA, one strand shown
How it was run: as §1

Sequence	binding signal
ATTGAT	1.27 fold enrichment (6-mer frequency, TF over GST control)
CATCTA	1.17 fold enrichment (6-mer frequency, TF over GST control)
CTGATT	1.19 fold enrichment (6-mer frequency, TF over GST control)
CGAATA	1.11 fold enrichment (6-mer frequency, TF over GST control)
AAGAAA	1.2 fold enrichment (6-mer frequency, TF over GST control)
AGTATT	1.27 fold enrichment (6-mer frequency, TF over GST control)
TAAATG	1.16 fold enrichment (6-mer frequency, TF over GST control)
TTTTGT	1.33 fold enrichment (6-mer frequency, TF over GST control)
TCTGCT	1.2 fold enrichment (6-mer frequency, TF over GST control)
TTGAAA	1.03 fold enrichment (6-mer frequency, TF over GST control)
ACAATA	1.09 fold enrichment (6-mer frequency, TF over GST control)
CCTAAG	1.11 fold enrichment (6-mer frequency, TF over GST control)
CTCAAT	1.27 fold enrichment (6-mer frequency, TF over GST control)
TACATA	1.16 fold enrichment (6-mer frequency, TF over GST control)
TATTTT	1.29 fold enrichment (6-mer frequency, TF over GST control)
TTAATG	1.19 fold enrichment (6-mer frequency, TF over GST control)
ATCGAT	1.09 fold enrichment (6-mer frequency, TF over GST control)
TCCATT	1.2 fold enrichment (6-mer frequency, TF over GST control)
CGTTAA	1.19 fold enrichment (6-mer frequency, TF over GST control)
TCTAGC	1.21 fold enrichment (6-mer frequency, TF over GST control)
